ChEMBL document CHEMBL1201862, “PubChem BioAssay data set” (2004)
Out of some 400,000 compounds screened, about 2,100 (0.53%) were called active. Another 14% or so got no clear call; they are omitted. No rule for the calls is given here. This excerpt belongs to a sample that is enriched for actives.

molecular target: Ataxin-2 (Homo sapiens) (UniProt Q99700); assay: qHTS for Inhibitors of ATXN expression.; type: functional
Sequence (Q99700 whole entry): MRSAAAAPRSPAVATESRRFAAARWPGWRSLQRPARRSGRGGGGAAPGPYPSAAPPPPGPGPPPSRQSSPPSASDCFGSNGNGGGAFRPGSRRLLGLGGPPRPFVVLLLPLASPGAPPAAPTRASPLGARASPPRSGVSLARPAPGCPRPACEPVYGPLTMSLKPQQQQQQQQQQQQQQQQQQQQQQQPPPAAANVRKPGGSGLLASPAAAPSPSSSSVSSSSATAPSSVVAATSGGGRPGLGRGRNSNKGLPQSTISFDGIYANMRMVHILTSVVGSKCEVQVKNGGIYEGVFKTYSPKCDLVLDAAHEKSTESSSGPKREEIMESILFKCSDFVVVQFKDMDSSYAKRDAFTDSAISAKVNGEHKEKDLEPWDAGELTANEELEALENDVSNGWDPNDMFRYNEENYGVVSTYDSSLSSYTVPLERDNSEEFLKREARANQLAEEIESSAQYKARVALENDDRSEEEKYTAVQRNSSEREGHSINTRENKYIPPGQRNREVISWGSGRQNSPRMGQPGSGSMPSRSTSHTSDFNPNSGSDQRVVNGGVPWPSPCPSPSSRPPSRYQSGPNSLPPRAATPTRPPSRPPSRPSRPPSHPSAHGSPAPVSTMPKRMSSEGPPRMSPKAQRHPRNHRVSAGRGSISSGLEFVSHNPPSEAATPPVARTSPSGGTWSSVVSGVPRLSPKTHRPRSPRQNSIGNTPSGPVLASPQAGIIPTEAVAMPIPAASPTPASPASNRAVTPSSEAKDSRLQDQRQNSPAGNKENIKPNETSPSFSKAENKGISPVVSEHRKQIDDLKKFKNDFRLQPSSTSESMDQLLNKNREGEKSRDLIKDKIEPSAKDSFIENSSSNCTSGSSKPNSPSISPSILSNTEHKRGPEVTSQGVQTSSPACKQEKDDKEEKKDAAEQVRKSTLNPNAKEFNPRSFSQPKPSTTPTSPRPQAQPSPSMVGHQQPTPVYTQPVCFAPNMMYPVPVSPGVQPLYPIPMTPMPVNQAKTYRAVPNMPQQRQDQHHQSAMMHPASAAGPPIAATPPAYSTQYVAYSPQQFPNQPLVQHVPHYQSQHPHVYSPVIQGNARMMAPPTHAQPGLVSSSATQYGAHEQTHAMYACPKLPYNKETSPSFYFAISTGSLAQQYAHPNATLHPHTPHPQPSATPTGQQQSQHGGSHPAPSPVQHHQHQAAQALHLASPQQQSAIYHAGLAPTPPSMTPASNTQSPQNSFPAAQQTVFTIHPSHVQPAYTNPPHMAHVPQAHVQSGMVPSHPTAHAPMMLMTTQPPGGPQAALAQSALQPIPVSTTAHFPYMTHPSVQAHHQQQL

Row | Compound | Potency
1 | Cc1noc(C)c1COc1ccc(C(=O)OCC(=O)Nc2ccc(S(N)(=O)=O)cc2)cc1 | inactive
2 | COC(=O)c1cscc1S(=O)(=O)Cc1ccccc1 | inactive
3 | N#C/C(=C/c1cccn1-c1cccc(C(=O)O)c1)c1ccc(F)cc1 | inactive
4 | Oc1c(N=NC(S)=Nc2ccccc2F)c2ccccc2n1Cc1ccc(Cl)cc1 | inactive
5 | CCCC(=O)NC(c1ccc(OC)cc1)c1ccc2cccnc2c1O (stereo unspecified) | inactive
6 | COc1ccc(-c2c/c(=N\c3nc(-c4ccccc4)c(C)s3)c3ccccc3o2)cc1O | 31.6 µM (active)
7 | Cc1ccc(NC(=O)c2sc3nc(C)cc(C)c3c2N)cc1 | inactive
8 | Cc1oc(-c2ccccc2F)nc1C[S+]([O-])CC(=O)NCc1ccc(F)cc1 (stereo unspecified) | inactive
9 | C[C@H]1CN([C@@H](C)CO)S(=O)(=O)c2ccc(Br)cc2O[C@@H]1CN(C)Cc1ccccc1 | 39.8 µM (active)
10 | CCCCCCn1c(=O)n2n(c1=O)[C@@H]1CN(S(=O)(=O)c3ccc(C)cc3)C[C@]1(O)[C@@H](OC(=O)NCc1ccccc1)C2 | 28.2 µM (active)
11 | Nc1cc(-c2ccccc2)nn1Cc1ccccc1 | inactive
12 | Cc1cccn2c(=O)c3cc(C#N)/c(=N\C(=O)c4ccncc4)n(CCCOC(C)C)c3nc12 | inactive
13 | Cc1cc(-c2sccc2Br)nc(-n2cccc2)n1 | inactive
14 | Nc1c(C(=O)NCc2ccccc2)c2nc3ccccc3nc2n1CCCN1CCOCC1 | inactive
15 | O=C1NC(c2ccco2)Nc2sc3c(c21)CCN(Cc1ccccc1)C3 (stereo unspecified) | inactive
16 | O=S(=O)(CCSc1ccccn1)c1nc2ccccc2s1 | 22.4 µM (active)
17 | CCc1nc2ccc(C(=O)N3CCN(c4cc(C)ccc4C)CC3)cc2nc1CC | inactive
18 | CN(Cc1ccon1)C(=O)CC1C(=O)NCCN1CC(C)(C)C (stereo unspecified) | inactive
19 | COc1ccc(NC(=O)Cc2nnc(SCC(=O)NC3=NCCS3)n2C)cc1 | inactive
20 | Clc1ccc2c(NCCNC3CCCCC3)ccnc2c1 | 15.8 µM (active)
21 | CCN1C(=O)c2cccc3c(S(=O)(=O)N4CCC(C)CC4)ccc1c23 | inactive
22 | Cc1ccc2nc3c(cc(C(N)=S)c(=N)n3CCCOC(C)C)c(=O)n2c1 | inactive
23 | O=C(CCl)Nc1ccc(S(=O)(=O)NC2=NCCCCC2)cc1 | 13.4 µM (active)
24 | O=C1c2cccc3c(N4CCCCC4)ccc(c23)C(=O)N1c1ccc(O)cc1 | inactive

Row | Compound | Potency
25 | COc1ccccc1C1C=C(c2ccc(Cl)cc2)Nc2nc(N3C(=O)CCC3=O)nn21 (stereo unspecified) | inactive
26 | Nn1c(Cc2ccccc2)nc2ccccc2c1=O | inactive
27 | COc1ccc(/C=C/C(=O)N(C)c2ccccc2C(=O)O)cc1 | inactive
28 | Cc1cccc(-n2cc(CNCCc3nc(C)cc(C)n3)c(-c3cccc(F)c3)n2)c1 | 31.6 µM (active)
29 | CC(C)NC(=O)Cn1cc(C(=O)C2CC2)c2ccccc21 | inactive
30 | Oc1ccc(-c2cnc3ccccc3n2)cc1 | inactive
31 | c1ccc(CN2CCN(CCCNc3ccc4nnc(-c5ccccc5)n4n3)CC2)cc1 | 22.4 µM (active)
32 | NC(=O)c1ccc(NC(=O)c2cc(S(=O)(=O)N3CCCCC3)ccc2N2CCOCC2)cc1 | inactive
33 | CC(C)C(C)NC(=O)CSc1nnc(-c2c[nH]c3ccccc23)o1 (stereo unspecified) | inactive
34 | O=C1NC[C@H](Cc2ccccc2)N(C[C@@H]2CCCN2C[C@H](Cc2ccccc2)N2C[C@H](Cc3ccccc3)N(CC3CCCCC3)C(=O)C2=O)C1=O | 39.8 µM (active)
35 | COC1=C(c2ccccc2)C(=O)c2ccccc2C1=O | inactive
36 | O=C(Nc1cccnc1)Nc1cccc(F)c1 | inactive
37 | Cc1cc(NC(=O)CSc2nc3c(cc2C#N)CCCC3)no1 | inactive
38 | Cn1nc(C(=O)Nc2cccc(S(=O)(=O)N3CCCC3)c2)c2ccccc2c1=O | inactive
39 | CCc1cc2c(CN3CCN(CCO)CC3)cc(=O)oc2cc1O | inactive
40 | O=C(c1cnn(C(=O)c2ccco2)c1)c1ccccc1O | inactive
41 | COc1ccc(C2C(C(=O)c3ccco3)=C(O)C(=O)N2c2nnc(C)s2)cc1 (stereo unspecified) | inactive
42 | CCCCN1C=C(C(=O)OC)C(c2ccccc2Cl)C(C(=O)OC)=C1 | inactive
43 | COc1ccccc1NC(=O)c1c(C)nn(-c2ccccc2)c1Cl | inactive
44 | CCOCCCn1c(=N)c(C(=O)NCc2cccnc2)cc2c(=O)n3ccccc3nc21 | inactive
45 | COCCn1c(N)c(C#N)c2nc3ccccc3nc21 | inactive
46 | CCCCN(CCCC)CC(O)Cn1c2ccccc2c(=O)c2ccccc21 (stereo unspecified) | inactive
47 | CCCc1nn(-c2ccc([N+](=O)[O-])cc2)c(O)c1/C=N/CCCn1ccnc1 | inactive
48 | Cc1ccc(C(=O)Nc2cccc(-c3nc(CNC(=O)c4ccc5ccccc5n4)c(C)o3)c2)s1 | inactive

Row | Compound | Potency
49 | COc1ccc(NC(=S)N2CCC(C(=O)c3ccc(Cl)cc3)CC2)cc1 | inactive
50 | COc1cccc(/C=C/C(=O)Nc2ccccc2N2CCOCC2)c1 | inactive
51 | Cc1ccc(N2C(=O)/C(=C\Nn3cnnc3)c3ccccc3C2=O)cc1 | inactive
52 | COc1ccc(OC)c(-c2c(C#N)c(N)nc3c2c(=O)nc2sccn23)c1 | inactive
53 | O=C(Nc1ccccc1)Nc1sccc1-c1nc2ccccc2s1 | inactive
54 | CCOC(=O)[C@]12Cc3c(cc(OC)c(OC)c3OC)[C@H]1N(CCC(=O)OC)C(=O)c1cc(OC)ccc12 | 22.4 µM (active)
55 | O=C1c2ccccc2-c2onc3ccc(Oc4ccccc4)c1c23 | 20 µM (active)
56 | Cc1cc(C)cc(-n2c(SCC(N)=O)nc3c(oc4ccccc43)c2=O)c1 | 22.4 µM (active)
57 | CN(C)c1ccc(N=Nc2nc3ccccc3n2C)cc1 | inactive
58 | C/C(=N/NC(=O)c1sc(NS(=O)(=O)c2ccc(C)cc2)nc1C)c1sc(N)nc1C | inactive
59 | c1ccn2c(c1)nc1c2nc2ccccn21 | inactive
60 | COCC1CCCN(Cc2cn(-c3ccccc3F)nc2-c2cc(C)sc2C)C1 (stereo unspecified) | inactive
61 | Cc1cc(NC(=O)Cn2cc([N+](=O)[O-])cn2)n(Cc2ccc(F)cc2)n1 | inactive
62 | CCOc1ccc2nc(N3C(=O)CNC3=S)sc2c1 | 39.8 µM (active)
63 | COc1ccc(NC(=O)c2ccc(NC(=O)CCS(=O)(=O)c3cccs3)cc2)cc1Cl | 39.8 µM (active)
64 | COc1cccc(-c2ccc3c(N)c(C(=O)NC4CC4)sc3n2)c1 | inactive
65 | CC(C)C[C@H](N)c1nnc(S(=O)(=O)Cc2ccc(F)cc2)o1 | 31.6 µM (active)
66 | CCN1C(=O)/C(=C\C=C2/C=CC=CN2CC)SC1=S | 20 µM (active)
67 | CCOc1ccc(Cl)cc1/C=N/NC(N)=O | inactive
68 | Oc1nc(/C=C/c2cccc3ccccc23)nc2ccccc12 | inactive
69 | C=C1C(=O)c2sccc2C(c2ccc(OC)c(OC)c2)C1COC(C)=O (stereo unspecified) | 5.97 µM (active)
70 | CCc1cc2c(COC(=O)c3cccc(S(C)(=O)=O)c3)cc(=O)oc2cc1O | inactive
71 | COc1ccccc1-c1cc(C(F)(F)F)nc(S(=O)(=O)CCCC(=O)N2CCCCC2C)n1 (stereo unspecified) | 39.8 µM (active)
